Compounds with a hit are over-represented: about 19% of the library has one in this group of screens.
TGFb SMAD3 inh – qHTS for Inhibitors of TGF-b; AID 588855, 2011; 410,000 tested, 1.2% active; HepG2 CAGA-GFP TGF-b/SMAD3 reporter, GFP fluorescence, 18 h; TGF-beta stimulated, 500 pg/mL final; Potency, µM (highest dose often 46.1 µM), hits mostly inhibitors; note: nearly all actives have a fitted effect of over 65% in size
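Using HEPG2 CAGA-GFP reporter cells at 1000 cells/well, we pinned test compounds, stimulated with recombinant TGF-beta (500 pg/mL final) and measured total well GFP after 18 h.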
IL1B secr inh – qHTS for Inhibitors of Inflammasome Signaling: IL-1-beta AlphaLISA Primary Screen; THP-1 LPS/ATP IL-1B secretion, AlphaLISA, 16 h; active compounds read low; activity change, % at 57.5 µM; 360,000 tested, 4.7% active; in the data active = activity change below about -50%; inconclusive = mostly about -30% to -49%
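Secreted IL-1B measured by AlphaLISA bead assay after 16 h compound exposure of THP-1 cells; compounds (final up to 57.5 uM) added 1 h before LPS (250 ng/mL) and ATP (1.25 mM) stimulation; lower signal means less secretion.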
HepG2 viability – qHTS for Inhibitors of TGF-b: Cytotox Counterscreen. 410,000 tested, 0.76% active. AID 588856, 2011. Potency, µM (doses to about 46.1 µM), actives largely listed as cytotoxic. HepG2 CAGA-GFP viability, ATP luminescence, 18 h
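CellTiter-Glo luminescence gave cytotoxicity after 18 hours at 37 degrees C. The cells were HepG2 CAGA-GFP in 1% FBS DMEM, stimulated with 500 pg/mL TGF-beta after compound addition. %Activity was normalised to no-cell wells (complete cell-killing) and DMSO (no toxicity), and curves were fitted and classified.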
TDP1 cell noCPT – qHTS for Inhibitors of human tyrosyl-DNA phosphodiesterase 1 (TDP1): qHTS in cells in absence of CPT. 420,000 tested, 15% active. AID 686978, 2013. Potency, µM (highest dose often 46.2 µM), most hits filed as inhibitors. DT40 Tdp1-/- hTDP1 cells, no CPT, ATP luminescence, 48 h; note: nearly all actives have a fitted effect of over 55% in size
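Compound effects on proliferation are scored in DT40 Tdp1-/-;hTDP1 cells in the absence of CPT. ATP levels (CellTiter-Glo luminescence) are recorded after a ≥48 hr, 37 °C incubation.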
DT40 TDP1 CPT – qHTS for Inhibitors of human tyrosyl-DNA phosphodiesterase 1 (TDP1): qHTS in cells in presence of CPT | chicken DT40 Tdp1-/-;hTDP1 cells + 20 nM CPT, ATP luminescence, 48 h | Potency, µM (doses to about 46.2 µM), most hits filed as inhibitors | 420,000 tested, 12% active | AID 686979, 2013; note: nearly all actives have a fitted effect of over 55% in size
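Chicken DT40 Tdp1-/- cells complemented with human TDP1, 400 cells/well, exposed to compounds plus 20 nM camptothecin for at least 48 h at 37 C; viability read as ATP content by CellTiter-Glo luminescence.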
S-ASM inh – Inhibitors of Secretory Acid Sphingomyelinase (S-ASM): qHTS; Sphingomyelin phosphodiesterase (Homo sapiens), P17405; placental ASM, HMU-PC fluorogenic substrate, 60 min; Potency, µM (series often up to 57.5 µM), hits mostly inhibitors; 340,000 tested, 0.006% active; AID 504937, 2011
Target sequence (P17405 47-631 limits assumed): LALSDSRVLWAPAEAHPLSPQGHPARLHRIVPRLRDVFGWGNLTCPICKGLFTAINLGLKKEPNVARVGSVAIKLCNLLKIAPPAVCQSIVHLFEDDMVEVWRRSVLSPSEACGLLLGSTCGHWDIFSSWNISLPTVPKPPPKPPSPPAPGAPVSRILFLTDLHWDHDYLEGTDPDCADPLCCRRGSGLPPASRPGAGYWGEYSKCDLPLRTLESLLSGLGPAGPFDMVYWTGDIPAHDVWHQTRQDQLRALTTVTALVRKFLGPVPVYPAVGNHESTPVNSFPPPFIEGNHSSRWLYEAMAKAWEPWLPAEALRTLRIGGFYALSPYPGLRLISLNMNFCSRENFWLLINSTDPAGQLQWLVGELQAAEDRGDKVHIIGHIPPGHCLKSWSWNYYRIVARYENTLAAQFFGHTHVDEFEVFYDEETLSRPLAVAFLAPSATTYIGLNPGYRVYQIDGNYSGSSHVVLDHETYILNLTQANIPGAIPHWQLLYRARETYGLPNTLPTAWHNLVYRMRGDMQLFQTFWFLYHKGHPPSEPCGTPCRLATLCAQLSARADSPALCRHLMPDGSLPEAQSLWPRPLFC
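Fluorescence read-out (Ex 386 nm, Em 447 nm) after stopping the reaction at pH 10. Enzyme: ASM from human placenta; substrate HMU-PC0, 9 uM final; 60 min, 37 °C. Compound preincubation 10 min, ambient temperature.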
Large screens that a line does not name were inactive. Unless noted, calls come from the whole dose curve; as a rule, active = well fitted curve in the direction sought with a large enough effect; inconclusive = small, poorly fitted or top-dose-only effect, or another doubt; inactive = no such curve, though single readings can be large; an effect the other way counts as inactive or inconclusive.

COc1ccc(C2=C(C)C(N3CCC(C(=O)NCc4ccc(C)o4)CC3)=NS2(=O)=O)cc1	none (no result: IL1B secr inh, S-ASM inh)
COc1ccccc1CNC(=O)c1ccccc1OC	IL1B secr inh inconclusive
CC(C)N(C(=O)CSc1nnnn1-c1ccc2c(c1)OCO2)C(C)C	TDP1 cell noCPT inconclusive
COC(=O)c1ccccc1NC(=O)C1CC=CCC1C(=O)O (stereo not drawn)	TDP1 cell noCPT inconclusive
COc1ccc(C)cc1Nc1nc(C)nc2sc(C)cc12	TDP1 cell noCPT 21µM, DT40 TDP1 CPT inconclusive
Cc1cccc(-n2nnnc2SCC(=O)NCC2(N3CCOCC3)CCCCC2)c1C	TDP1 cell noCPT 21µM, DT40 TDP1 CPT 18µM
CC(=O)c1ccc2ccccc2c1OC(=O)c1ccncc1	TDP1 cell noCPT 26µM, DT40 TDP1 CPT inconclusive (no result: S-ASM inh)
COC(=O)c1ccc(Cl)cc1NC(=O)NC(C)c1c(-n2cccc2)sc(C)c1C (stereo not drawn)	TDP1 cell noCPT inconclusive, DT40 TDP1 CPT inconclusive (no result: TGFb SMAD3 inh, IL1B secr inh, S-ASM inh)
CN(Cc1ccccc1)C(=O)COC(=O)Cc1ccc(Cl)cc1	none
COc1ccc(CC(=O)Nc2cccc3c2CCCC3)cc1	none
CCOC(=O)c1c(N)sc(C(=O)Nc2ccccc2F)c1C	TDP1 cell noCPT inconclusive
O=C(Nc1cccc(Br)c1)c1ccc(Cl)c(S(=O)(=O)N2CCOCC2)c1	TGFb SMAD3 inh inconclusive, IL1B secr inh -96, TDP1 cell noCPT 18µM, DT40 TDP1 CPT 15µM
Nc1cc2c(cc1[N+](=O)[O-])-c1ccccc1C2=NO	TGFb SMAD3 inh inconclusive, TDP1 cell noCPT 8.2µM, DT40 TDP1 CPT 21µM
CCOc1ccc(-c2cc3nc(C4CCN(C(=O)OC(C)(C)C)CC4)c(C(=O)Nc4cccc(Cl)c4C)cn3n2)cc1	TDP1 cell noCPT 15µM, DT40 TDP1 CPT 18µM (no result: IL1B secr inh, S-ASM inh)
Cc1ccoc1C(=O)N1CCCC(CCC(=O)N2CCN(c3ccccn3)CC2)C1 (stereo not drawn)	TDP1 cell noCPT 23µM, DT40 TDP1 CPT inconclusive
O=C(CCC1CCCN(C(=O)c2cc3ccccc3o2)C1)NCc1ccc(F)c(F)c1 (stereo not drawn)	TGFb SMAD3 inh inconclusive, TDP1 cell noCPT 16µM, DT40 TDP1 CPT 16µM
CCN(Cc1ccncc1)Cc1ccc2c(c1)CN(C(=O)c1ccccc1-n1cccn1)CCO2	none (no result: TGFb SMAD3 inh, IL1B secr inh, HepG2 viability, S-ASM inh)
CCCCNC(=O)C1CCC(CNS(=O)(=O)c2ccc(C)cc2)CC1 (stereo not drawn)	none
CC1=C(C(=O)N(C)C)CC(CC(=O)NCCCCc2ccccc2)C(=O)N1Cc1ccccc1 (stereo not drawn)	TDP1 cell noCPT inconclusive, DT40 TDP1 CPT inconclusive (no result: S-ASM inh)
COc1ccc(CCc2nnc(CCC(=O)NCC3CCCO3)o2)cc1 (stereo not drawn)	none
COc1ccc(C2(CNC(=O)c3cc(OC)c(OC)c(OC)c3)CCCC2)cc1OC	TDP1 cell noCPT inconclusive, DT40 TDP1 CPT inconclusive
Cc1cccc(NC(=O)C(C)Sc2ncnc3sccc23)c1 (stereo not drawn)	TDP1 cell noCPT 15µM, DT40 TDP1 CPT 18µM (no result: S-ASM inh)
COC(=O)CCC(=O)Nc1ccc2oc3c(c2c1)CCCC3	none
C=CCc1cccc(CNc2ccc(Br)cc2)c1O	TGFb SMAD3 inh inconclusive, TDP1 cell noCPT inconclusive
Cc1ccc(NC(=O)Nc2cn(CC(C)C)c(=O)c3ccccc23)cc1N(C)C	TDP1 cell noCPT 23.1µM, DT40 TDP1 CPT 20.6µM (no result: IL1B secr inh, S-ASM inh)
O=C(O)c1ccc2ccc3ccccc3c2c1	none
CCN(C(=O)CSc1ncccc1C(=O)OC(C)C)c1cccc(C)c1	TDP1 cell noCPT inconclusive, DT40 TDP1 CPT 20.6µM
CC(C)CC1C(=O)N(Cc2cn(CCC3OCCO3)nn2)CCS(=O)(=O)N1Cc1ccc(-c2ccccc2)cc1 (stereo not drawn)	TGFb SMAD3 inh inconclusive, TDP1 cell noCPT 20.6µM, DT40 TDP1 CPT 18.4µM (no result: S-ASM inh)
COc1ccc(CCC(=O)NC2CC(=O)N(c3ccc(F)cc3)C2)cc1 (stereo not drawn)	none (no result: IL1B secr inh, S-ASM inh)
COc1ccc(Nc2oc(COc3ccccc3F)nc2C#N)cc1	TDP1 cell noCPT 13µM, DT40 TDP1 CPT inconclusive
COc1ccc(NC(=O)c2cc(-c3ccccc3)nc3c2c(C)nn3-c2ccccc2)c(OC)c1	TDP1 cell noCPT inconclusive, DT40 TDP1 CPT inconclusive
COc1ccc(CCN(C)C(=O)c2oc3ccccc3c2C)cc1OC	TDP1 cell noCPT inconclusive, DT40 TDP1 CPT inconclusive (no result: S-ASM inh)
CCC(C)(C(=O)NC1CCCCC1)N(Cc1ccco1)C(=O)c1ccc2c(c1)OCO2 (stereo not drawn)	TDP1 cell noCPT 8.2µM, DT40 TDP1 CPT 11.6µM
O=C(NCC(c1cccs1)N1CCOCC1)c1cc(F)cc(F)c1 (stereo not drawn)	TDP1 cell noCPT 15µM, DT40 TDP1 CPT 21µM (no result: S-ASM inh)
O=C(NCCc1ccccc1)c1ccccc1NC(=O)C1CC=CCC1C(=O)O (stereo not drawn)	TDP1 cell noCPT 16µM, DT40 TDP1 CPT 15µM
COC(=O)N1C(=O)[C@@](c2ccc(OC)cc2)(C(C)C)N1C(=O)OC	TGFb SMAD3 inh inconclusive, IL1B secr inh -101.4, TDP1 cell noCPT inconclusive, DT40 TDP1 CPT inconclusive
ON=C1c2ccccc2-c2cc(Br)ccc21	IL1B secr inh -52, TDP1 cell noCPT inconclusive, DT40 TDP1 CPT 7.3µM
O=C(c1ccncc1)N1N=C(C2CCCCC2)CC1(O)C(F)(F)F (stereo not drawn)	TDP1 cell noCPT 4.6µM, DT40 TDP1 CPT 2.9µM
